High-throughput results (PubChem BioAssay)
GalR3 antagonist: antagonists of human GalR3; O60755; inhibition, % at 3 µM; 360,000 tested, 0.44% active; AID 651719; HEK293 GalR3-CNG cAMP membrane potential fluorescence; galR3 body fused to GalR1 C-terminus;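 active = inhibition above the screen-wide average plus 3 SD, cut at about 13% in these data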;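 also: forskolin and galanin both at EC90 stimulate the cells; cAMP rise reported by CNG channel membrane potential dye signal; 0% = forskolin plus galanin with DMSO and 100% = forskolin alone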
SRC2 inh: inhibits human steroid receptor coactivator 2; Q15596; HEK293 GAL4-SRC2 luciferase reporter, luminescence; inhibition, % at 9 µM; 370,000 tested, 0.17% active;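 active = inhibition above the mean inhibition of all tested compounds plus 3 SD, set per campaign, cut at about 52% in these data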;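 also: 0% = DMSO treated cells and 100% = cells given Gossypol at 36 µM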
NCOA3 inh: inhibitors of human steroid receptor coactivator 3 (SRC3). inhibition, % at 3.6 µM. HEK293 GAL4-SRC3 luciferase reporter, luminescence. AID 588352. Q9Y6Q9. 360,000 tested, 0.17% active;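 active = inhibition above a per-campaign cutoff, the mean of all compounds plus 3 SD, cut at about 60% in these data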;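 also: 0% = DMSO-treated cells and 100% = gossypol-treated cells at 36 µM; higher means less SRC3-driven luciferase light from the GAL4 reporter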
COUP-TFII inh: NR2F2 (human) inhibition, primary screen. 370,000 tested, 0.7% active. P24468. AID 686940. inhibition, % at 8.6 µM. HEK293T NGFI-A luciferase reporter, luminescence;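 active = inhibition above a per-plate cutoff, mean inhibition of test wells between control levels plus 3 SD, cut at about 38% in these data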;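 also: cells cotransfected with COUP-TFII expression vector driving the NGFI-A reporter; 0% = median of COUP-TF2 test wells and 100% = reporter-only cells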
Target sequence (P24468 whole entry, looked up): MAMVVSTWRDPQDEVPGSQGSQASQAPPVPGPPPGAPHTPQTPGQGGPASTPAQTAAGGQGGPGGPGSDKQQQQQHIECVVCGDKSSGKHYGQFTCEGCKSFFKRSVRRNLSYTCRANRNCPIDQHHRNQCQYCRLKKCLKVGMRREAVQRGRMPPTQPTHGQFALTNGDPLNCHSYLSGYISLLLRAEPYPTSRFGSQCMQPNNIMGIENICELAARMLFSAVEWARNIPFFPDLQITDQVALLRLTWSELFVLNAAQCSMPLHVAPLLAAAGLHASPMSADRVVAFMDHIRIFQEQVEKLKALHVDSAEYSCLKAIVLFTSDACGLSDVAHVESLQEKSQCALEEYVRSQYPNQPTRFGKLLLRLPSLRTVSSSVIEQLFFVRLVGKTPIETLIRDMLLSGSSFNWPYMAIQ
LRH-1 inv ag: suppresses constitutive activity of human LRH-1 | 360,000 tested, 0.13% active | HEK293T StAR-luciferase reporter, LRH-1 transfected, 24 h | inhibition, % at 3.6 µM | AID 602396;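 active = inhibition above the mean inhibition of all tested compounds plus 3 SD, cut at about 73% in these data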;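 also: 0% = DMSO wells and 100% = reporter-only cells lacking LRH-1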
NCOA1 inh: human NCOA1 inhibition; inhibition, % at 3.6 µM; HEK293 GAL4-SRC1 luciferase reporter, luminescence; 360,000 tested, 0.12% active; AID 588354; Q15788;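 active = inhibition above the campaign mean plus 3 SD, with each screening campaign given its own cutoff, cut at about 60% in these data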;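 also: 0% = DMSO treated cells and 100% = gossypol at 36 µM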
Gal4-VP16 ctr: VP16 inhibition counter-screen for COUP-TFII | shares compounds with COUP-TFII inh | HEK293 Gal4-VP16 luciferase reporter, luminescence | inhibition, % at 8.5 µM | 2,500 tested, 25% active; in the data active = inhibition above about 13%
COUP-TFII conf: COUP-TFII (NR2F2) inhibition, confirmation assay; shares compounds with COUP-TFII inh; HEK293 NGFI-A luciferase reporter, luminescence; inhibition, % at 8.5 µM; 2,500 tested, 45% active;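 active = mean inhibition over three repeats above a set limit taken from the earlier primary screen, cut at about 38% in these data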;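 also: 100% = cells given the luciferase reporter alone without the COUP-TF2 vector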
Active calls of the source: *. Sampled rows, rich in hits. Any-hit rate of the full collection: about 1.1%.

What do the screens show for `Cn1c(CCN2CCN(c3ccccn3)CC2)nc2cc(NC(=O)COc3ccc(Cl)cc3)ccc21`?
GalR3 antagonist: -2; SRC2 inh: 14; NCOA3 inh: 48; COUP-TFII inh: 61*; LRH-1 inv ag: 46; NCOA1 inh: 23; Gal4-VP16 ctr: -3; COUP-TFII conf: 59*

What do the screens show for `COc1ccc(NC(=O)CCOc2cc(C)ccc2C)cc1S(=O)(=O)N1CCCCC1`?
GalR3 antagonist: -5; SRC2 inh: 16; NCOA3 inh: -14; COUP-TFII inh: 41*; LRH-1 inv ag: 7; NCOA1 inh: 7; Gal4-VP16 ctr: -7; COUP-TFII conf: 1

What do the screens show for `COC(=O)c1cc2c(c3c4cc(OC)ccc4n(S(=O)(=O)c4ccc(F)cc4)c13)C(=O)N(C)C2`?
GalR3 antagonist: -7; SRC2 inh: -24; COUP-TFII inh: -14

How did CC(=O)c1cccc(N=c2scc(-c3ccc(S(=O)(=O)N4CCOCC4)cc3)n2CCO)c1 do in these assays?
GalR3 antagonist: 114*; SRC2 inh: -5; NCOA3 inh: 54; COUP-TFII inh: 60*; LRH-1 inv ag: 46; NCOA1 inh: 26; Gal4-VP16 ctr: 4; COUP-TFII conf: 65*

Results for O=C1CC(c2ccccc2)Sc2nc3ccccc3n21 (stereo not drawn) ?
GalR3 antagonist: -5; SRC2 inh: -61; NCOA3 inh: -79; COUP-TFII inh: -44; LRH-1 inv ag: -159; NCOA1 inh: -106

How did CC1CN(c2nc3ccccc3nc2SCC(=O)N2CCN(S(=O)(=O)c3ccc(F)cc3)CC2)CC(C)O1 (stereo not drawn) do in these assays?
SRC2 inh: 3; COUP-TFII inh: 25

Results for COc1ccc(NC(=O)CSc2ccccn2)cc1OC ?
GalR3 antagonist: 0; SRC2 inh: -1; NCOA3 inh: -4; COUP-TFII inh: -4; LRH-1 inv ag: -8; NCOA1 inh: -2

Results for COC(=O)C[C@@H]1CC[C@H]2[C@@H](COc3ccc(NC(=O)c4cc(C)on4)cc3C(=O)N2C)O1 ?
SRC2 inh: 2; COUP-TFII inh: 12

What do the screens show for `CC(C)CN1C(=O)C[C@]2(C(=O)N(C)c3ccc(NS(=O)(=O)C4CCCCC4)cc32)C1c1ccccc1` (stereo partly drawn)?
SRC2 inh: -2; COUP-TFII inh: 4

What do the screens show for `C=CCNc1nc(-c2sc(NC(=O)C(C)(C)C)nc2C)c(-n2cc(-c3ccccc3)nn2)s1`?
GalR3 antagonist: -7; SRC2 inh: 23; COUP-TFII inh: 38*; LRH-1 inv ag: 26; Gal4-VP16 ctr: -5; COUP-TFII conf: 10

What do the screens show for `COc1ccccc1N1CCN(C(=O)C2CCCN(S(=O)(=O)c3ccc4c(c3)CCCN4C(C)=O)C2)CC1` (stereo not drawn)?
GalR3 antagonist: -9; SRC2 inh: 21; NCOA3 inh: 34; COUP-TFII inh: 44*; LRH-1 inv ag: 10; NCOA1 inh: 21; Gal4-VP16 ctr: -12; COUP-TFII conf: 27

How did C[n+]1c2n(c3ccccc31)N=C(c1ccc(-c3ccccc3)cc1)CS2 do in these assays?
GalR3 antagonist: -3; SRC2 inh: -54; NCOA3 inh: 63*; COUP-TFII inh: 70*; LRH-1 inv ag: 58; NCOA1 inh: -5; Gal4-VP16 ctr: 8; COUP-TFII conf: 65*

What do the screens show for `CCOc1ccc(CCNC(=O)c2ccc(Cl)c(S(=O)(=O)N3CCOCC3)c2)cc1OCC`?
GalR3 antagonist: -6; SRC2 inh: 9; NCOA3 inh: 26; COUP-TFII inh: 22; LRH-1 inv ag: 17; NCOA1 inh: 16

What do the screens show for `COc1cc(C#Cc2c(-c3cncn3C)n(C)c3ccc(-c4cnc(OC)nc4)cc23)cc(OC)c1`?
GalR3 antagonist: -5; SRC2 inh: 21; NCOA3 inh: 25; COUP-TFII inh: 45*; LRH-1 inv ag: 12; NCOA1 inh: 13; Gal4-VP16 ctr: -8; COUP-TFII conf: -1

How did Cc1ccc(/C=C2/Sc3ccccc3N(CC(=O)NCC3CCCO3)C2=O)cc1 (stereo not drawn) do in these assays?
NCOA3 inh: 4; LRH-1 inv ag: -14; NCOA1 inh: 8

Results for Cc1cc(N2CCN(C(=O)OC(C)(C)C)C[C@H]2C)ccc1N1CCN(Cc2ccccc2)[C@@H](C)C1 ?
GalR3 antagonist: -8; SRC2 inh: 7; COUP-TFII inh: 25

Results for C[C@H]1[C@@H](N(C)CC2CCCCC2)CC[C@@]23CCCN2C(=O)CCC[C@@H]13 ?
COUP-TFII inh: 0

Results for COc1cccc(CN2C(=O)C(C)N(C(=O)c3ccccc3)c3ccccc32)c1 (stereo not drawn) ?
GalR3 antagonist: -11; SRC2 inh: 10; NCOA3 inh: 29; COUP-TFII inh: 54*; LRH-1 inv ag: 2; NCOA1 inh: 22; Gal4-VP16 ctr: 0; COUP-TFII conf: 30

Results for CC(C)(C)C(=O)c1c(N)[nH]c(C(=O)c2ccccc2)c1-c1ccc([N+](=O)[O-])cc1 ?
GalR3 antagonist: 1; SRC2 inh: -16; COUP-TFII inh: -6

How did CCOc1ccc(/C=C2\SC(=S)N(CCCC(=O)NCCCN3CCOCC3)C2=O)cc1 do in these assays?
GalR3 antagonist: -6; SRC2 inh: 84*; NCOA3 inh: 33; COUP-TFII inh: 69*; LRH-1 inv ag: 31; NCOA1 inh: 33; Gal4-VP16 ctr: 27*; COUP-TFII conf: 25

How did COc1cccc(Oc2ccc(S(=O)(=O)N3CCOCC3)cc2[N+](=O)[O-])c1 do in these assays?
GalR3 antagonist: -5; SRC2 inh: -6; NCOA3 inh: 3; COUP-TFII inh: 44*; LRH-1 inv ag: -4; NCOA1 inh: -7; Gal4-VP16 ctr: -9; COUP-TFII conf: 0

What do the screens show for `Cc1ccc(C)c(N2CCN(C(=O)C3CCCN(S(=O)(=O)c4c(C)noc4C)C3)CC2)c1` (stereo not drawn)?
SRC2 inh: -16; NCOA3 inh: 15; COUP-TFII inh: -11; LRH-1 inv ag: -9; NCOA1 inh: -6

What do the screens show for `Cn1c(=O)[nH]c2c(Br)nccc21`?
SRC2 inh: -3; COUP-TFII inh: -21

What do the screens show for `Cc1ccc(S(=O)(=O)N(C)c2ccc(C(=O)N3CCN(Cc4ccc5c(c4)OCO5)CC3)cc2)cc1`?
GalR3 antagonist: -7; SRC2 inh: 22; NCOA3 inh: 10; COUP-TFII inh: 56*; LRH-1 inv ag: 33; NCOA1 inh: 29; Gal4-VP16 ctr: 5; COUP-TFII conf: 39*
